From PubChem BioAssay AID1159580 (chemical genetic matrix, 2015)
Where “and” joins values, the source holds several entries; their conditions need not be identical. Identical values can stand only once. Among all 5,500 compounds or so, about 2,000 (36%) were called active. About 18% were inconclusive and are not listed. No stated cut-off is given here; in the data, active means normalized growth mostly below about 0.91 (no sharp cut-off); inconclusive means no clear call, values can overlap the other calls; inactive means mostly above about 0.92. The list shows a part of the results.

Test: chemical genetic growth profiling, strain panel (AID 1159580);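 further: tested at 20 µM; growth read once vehicle control cultures reached saturation at 30 °C; 1 = growth at the plate median or of vehicle wells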
Conditions: S. cerevisiae deletion strains, growth OD

CC/C(=C(/CC)c1ccc(O)cc1)c1ccc(O)cc1
normalized growth (locus YAL021C, strain ccr4, stronger effect = lower value): 1.09 [resistant] (active) | normalized growth (locus YAL026C, strain drs2, stronger effect = lower value): 0.958 (inactive) | normalized growth (locus YAL030W, strain snc1, stronger effect = lower value): 1 (inactive) | normalized growth (locus YBL061C, strain skt5, stronger effect = lower value): 1 (inactive) | normalized growth (locus YBR009C, strain hhf1, stronger effect = lower value): 0.953 (inactive) | normalized growth (locus YBR021W, strain FUR4, stronger effect = lower value): 0.992 (inactive) | normalized growth (locus YBR023C, strain chs3, stronger effect = lower value): 0.984 (inactive) | normalized growth (locus YBR171W, strain sec66, stronger effect = lower value): 0.987 (inactive) | normalized growth (locus YBR229C, strain ROT2, stronger effect = lower value): 1 (inactive) | normalized growth (locus YBR231C, strain swc5, stronger effect = lower value): 1.03 (inactive) | normalized growth (locus YBR279W, strain paf1, stronger effect = lower value): 0.961 (inactive) | normalized growth (locus YCL011C, strain gbp2, stronger effect = lower value): 0.976 (inactive) | normalized growth (locus YCL016C, strain dcc1, stronger effect = lower value): 0.943 (inactive) | normalized growth (locus YCL029C, strain bik1, stronger effect = lower value): 0.962 (inactive) | normalized growth (locus YCL061C, strain MRC1, stronger effect = lower value): 1 (inactive) | normalized growth (locus YCL069W, strain vba3, stronger effect = lower value): 0.987 (inactive) | normalized growth (locus YCR088W, strain abp1, stronger effect = lower value): 1.02 (inactive) | normalized growth (locus YDL005C, strain med2, stronger effect = lower value): 1.01 (inactive) | normalized growth (locus YDL035C, strain GPR1, stronger effect = lower value): 0.867 (inactive) | normalized growth (locus YDL040C, strain nat1, stronger effect = lower value): 1.01 (inactive) | normalized growth (locus YDL074C, strain BRE1, stronger effect = lower value): 0.776 (active) | normalized growth (locus YDL101C, strain DUN1, stronger effect = lower value): 0.963 (inactive) | normalized growth (locus YDL185W, strain tfp1, stronger effect = lower value): 0.997 (inactive) | normalized growth (locus YDL192W, strain arf1, stronger effect = lower value): 0.991 (inactive) | normalized growth (locus YDR001C, strain nth1, stronger effect = lower value): 1.01 (inactive) | normalized growth (locus YDR069C, strain doa4, stronger effect = lower value): 1.02 (inactive) | normalized growth (locus YDR101C, strain arx1, stronger effect = lower value): 0.961 (inactive) | normalized growth (locus YDR137W, strain rgp1, stronger effect = lower value): 0.49 (active) | normalized growth (locus YDR150W, strain NUM1, stronger effect = lower value): 1.01 (inactive) | normalized growth (locus YDR159W, strain sac3, stronger effect = lower value): 0.905 (inactive) | normalized growth (locus YDR162C, strain NBP2, stronger effect = lower value): 0.754 (active) | normalized growth (locus YDR195W, strain ref2): 1.2 [resistant] (active) | normalized growth (locus YDR297W, strain sur2, stronger effect = lower value): 1 (inactive) | normalized growth (locus YDR318W, strain mcm21, stronger effect = lower value): 0.952 (inactive) | normalized growth (locus YDR334W, strain swr1, stronger effect = lower value): 1.04 (inactive) | normalized growth (locus YDR335W, strain msn5, stronger effect = lower value): 1.02 (inactive) | normalized growth (locus YDR388W, stronger effect = lower value): 0.991 (inactive) | normalized growth (locus YDR392W, strain spt3, stronger effect = lower value): 0.869 (inactive) | normalized growth (locus YDR502C, strain sam2, stronger effect = lower value): 0.955 (inactive) | normalized growth (locus YEL003W, strain gim4, stronger effect = lower value): 1 (inactive) | normalized growth (locus YEL037C, strain rad23, stronger effect = lower value): 1.01 (inactive) | normalized growth (locus YEL061C, strain CIN8 (second series), stronger effect = lower value): 1.03 (inactive) | normalized growth (locus YEL061C, strain CIN8, stronger effect = lower value): 0.999 (inactive) | normalized growth (locus YER015W, strain faa2, stronger effect = lower value): 0.945 (inactive) | normalized growth (locus YER016W, strain bim1, stronger effect = lower value): 0.958 (inactive) | normalized growth (locus YER110C, stronger effect = lower value): 1.03 (inactive) | normalized growth (locus YER111C, strain swi4, stronger effect = lower value): 1.05 (inactive) | normalized growth (locus YER155C, strain BEM2 (second series), stronger effect = lower value): 1.03 (inactive) | normalized growth (locus YER155C, strain BEM2, stronger effect = lower value): 0.979 (inactive) | normalized growth (locus YER167W, strain BCK2, stronger effect = lower value): 0.984 (inactive) | normalized growth (locus YFR010W, strain ubp6, stronger effect = lower value): 1.04 (inactive) | normalized growth (locus YGL078C, strain dbp3, stronger effect = lower value): 0.977 (inactive) | normalized growth (locus YGL086W, strain mad1, stronger effect = lower value): 0.955 (inactive) | normalized growth (locus YGL167C, strain pmr1, stronger effect = lower value): 0.995 (inactive) | normalized growth (locus YGL173C, strain kem1, stronger effect = lower value): 0.959 (inactive) | normalized growth (locus YGL227W, strain vid30, stronger effect = lower value): 1.03 (inactive) | normalized growth (locus YGL240W, strain doc1, stronger effect = lower value): 0.98 (inactive) | normalized growth (locus YGL248W, strain PDE1, stronger effect = lower value): 0.915 (inactive) | normalized growth (locus YGL253W, strain hxk2, stronger effect = lower value): 0.989 (inactive) | normalized growth (locus YGR135W, strain pre9, stronger effect = lower value): 0.962 (inactive) | normalized growth (locus YGR252W, strain gcn5, stronger effect = lower value): 0.921 (inactive) | normalized growth (locus YHR013C, strain ard1, stronger effect = lower value): 1.09 (inactive) | normalized growth (locus YHR027C, strain rpn1, stronger effect = lower value): 0.98 (inactive) | normalized growth (locus YHR030C, strain SLT2, stronger effect = lower value): 0.98 (inactive) and 0.958 (inactive) | normalized growth (locus YHR079C, strain IRE1 (second series), stronger effect = lower value): 1.01 (inactive) | normalized growth (locus YHR079C, strain IRE1, stronger effect = lower value): 0.96 (inactive) | normalized growth (locus YHR094C, strain hxt1, stronger effect = lower value): 1 (inactive) | normalized growth (locus YHR129C, strain ARP1, stronger effect = lower value): 0.976 (inactive) | normalized growth (locus YHR142W, strain chs7, stronger effect = lower value): 1.03 (inactive) | normalized growth (locus YHR200W, strain rpn10, stronger effect = lower value): 0.991 (inactive) | normalized growth (locus YIL066C, strain RNR3, stronger effect = lower value): 0.937 (inactive) | normalized growth (locus YIL073C, strain SPO22, stronger effect = lower value): 1.21 (inactive) | normalized growth (locus YIL125W, strain kgd1, stronger effect = lower value): 0.995 (inactive) | normalized growth (locus YIR030C, strain dcg1, stronger effect = lower value): 0.998 (inactive) | normalized growth (locus YJL092W, strain hpr5, stronger effect = lower value): 1 (inactive) | normalized growth (locus YJL095W, strain BCK1 (second series), stronger effect = lower value): 0.982 (inactive) | normalized growth (locus YJL095W, strain BCK1, stronger effect = lower value): 0.795 (active) and 0.97 (inactive) | normalized growth (locus YJL115W, strain asf1, stronger effect = lower value): 1.04 (inactive) | normalized growth (locus YJL129C, strain trk1, stronger effect = lower value): 0.94 (inactive) | normalized growth (locus YJL134W, strain LCB3, stronger effect = lower value): 1 (inactive) | normalized growth (locus YJL154C, strain vps35, stronger effect = lower value): 0.997 (inactive) | normalized growth (locus YJL164C, strain tpk1, stronger effect = lower value): 0.944 (inactive) | normalized growth (locus YJL166W, strain qcr8, stronger effect = lower value): 0.958 (inactive) | normalized growth (locus YJL168C, strain set2, stronger effect = lower value): 1 (inactive) | normalized growth (locus YJL187C, strain SWE1 (second series), stronger effect = lower value): 0.923 (inactive) | normalized growth (locus YJR043C, strain POL32, stronger effect = lower value): 0.952 (inactive) | normalized growth (locus YJR066W, strain TOR1, stronger effect = lower value): 0.938 (inactive) | normalized growth (locus YJR075W, strain HOC1, stronger effect = lower value): 0.959 (inactive)
